Our source for the residual activity values is ChEMBL document CHEMBL2218924, “A broad activity screen in support of a chemogenomic map for kinase signalling research and drug discovery” (Biochem J, 2013).

Structures are written as SMILES.

The target in assay [1] is Tyrosine-protein kinase SYK (Homo sapiens) (UniProt P43405). The conditions noted are these: at 10 µM.
Assay [2] concerns the target T1, Mitogen-activated protein kinase kinase kinase 7 (Homo sapiens) (UniProt O43318).
T1 sequence (whole entry): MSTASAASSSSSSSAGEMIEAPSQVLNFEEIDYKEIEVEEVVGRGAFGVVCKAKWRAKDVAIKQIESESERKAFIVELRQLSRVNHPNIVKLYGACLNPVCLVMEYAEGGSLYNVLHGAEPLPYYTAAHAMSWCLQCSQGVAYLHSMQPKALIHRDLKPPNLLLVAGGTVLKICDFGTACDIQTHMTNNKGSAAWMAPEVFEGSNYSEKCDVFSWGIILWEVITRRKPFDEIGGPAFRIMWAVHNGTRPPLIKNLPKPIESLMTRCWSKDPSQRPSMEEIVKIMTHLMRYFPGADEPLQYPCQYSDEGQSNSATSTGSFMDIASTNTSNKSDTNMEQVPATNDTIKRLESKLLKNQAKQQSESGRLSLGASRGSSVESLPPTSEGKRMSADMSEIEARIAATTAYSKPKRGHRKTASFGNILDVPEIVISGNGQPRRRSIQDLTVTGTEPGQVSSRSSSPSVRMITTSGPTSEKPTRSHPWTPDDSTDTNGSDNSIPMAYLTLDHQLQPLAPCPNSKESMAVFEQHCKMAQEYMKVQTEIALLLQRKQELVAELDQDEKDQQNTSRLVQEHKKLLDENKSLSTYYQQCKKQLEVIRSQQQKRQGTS
The conditions noted are these: at 1 µM.

The target in assay [3] is T1, Mitogen-activated protein kinase kinase kinase 7 (Homo sapiens). The conditions noted are these: at 10 µM.
For assay [4], the target named is T2, Serine/threonine-protein kinase TAO1 (Homo sapiens) (UniProt Q7L7X3).
T2 sequence (whole entry): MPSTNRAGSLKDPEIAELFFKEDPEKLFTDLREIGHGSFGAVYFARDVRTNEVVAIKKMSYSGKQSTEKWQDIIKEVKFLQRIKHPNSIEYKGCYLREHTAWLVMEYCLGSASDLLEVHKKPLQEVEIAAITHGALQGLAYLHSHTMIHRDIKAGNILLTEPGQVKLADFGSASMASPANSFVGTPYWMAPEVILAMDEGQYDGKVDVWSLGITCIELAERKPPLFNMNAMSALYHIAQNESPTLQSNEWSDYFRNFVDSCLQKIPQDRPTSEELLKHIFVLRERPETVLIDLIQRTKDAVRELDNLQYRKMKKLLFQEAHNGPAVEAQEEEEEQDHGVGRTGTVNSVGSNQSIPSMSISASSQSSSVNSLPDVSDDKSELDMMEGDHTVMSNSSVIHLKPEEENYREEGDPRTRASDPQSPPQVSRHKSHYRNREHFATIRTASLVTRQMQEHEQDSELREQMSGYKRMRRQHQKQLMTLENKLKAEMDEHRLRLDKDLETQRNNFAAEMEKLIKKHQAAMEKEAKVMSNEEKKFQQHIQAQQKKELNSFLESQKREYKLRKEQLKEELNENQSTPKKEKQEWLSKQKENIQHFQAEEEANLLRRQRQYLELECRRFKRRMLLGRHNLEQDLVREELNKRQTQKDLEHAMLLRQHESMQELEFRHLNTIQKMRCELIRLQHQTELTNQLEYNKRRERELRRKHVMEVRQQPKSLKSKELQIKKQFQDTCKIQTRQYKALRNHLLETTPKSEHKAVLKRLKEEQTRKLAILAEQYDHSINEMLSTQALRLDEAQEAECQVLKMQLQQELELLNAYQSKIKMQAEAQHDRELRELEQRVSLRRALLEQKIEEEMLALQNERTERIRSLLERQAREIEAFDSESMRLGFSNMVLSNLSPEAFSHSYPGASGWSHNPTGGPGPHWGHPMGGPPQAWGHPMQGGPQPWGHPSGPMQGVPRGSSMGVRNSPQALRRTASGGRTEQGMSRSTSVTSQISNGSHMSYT
The conditions noted are these: at 1 µM.

In assay [5] the target is T2, Serine/threonine-protein kinase TAO1 (Homo sapiens). The conditions noted are these: at 10 µM.
For assay [6], the target named is T3, Serine/threonine-protein kinase TAO2 (Homo sapiens) (UniProt Q9UL54).
T3 sequence (whole entry): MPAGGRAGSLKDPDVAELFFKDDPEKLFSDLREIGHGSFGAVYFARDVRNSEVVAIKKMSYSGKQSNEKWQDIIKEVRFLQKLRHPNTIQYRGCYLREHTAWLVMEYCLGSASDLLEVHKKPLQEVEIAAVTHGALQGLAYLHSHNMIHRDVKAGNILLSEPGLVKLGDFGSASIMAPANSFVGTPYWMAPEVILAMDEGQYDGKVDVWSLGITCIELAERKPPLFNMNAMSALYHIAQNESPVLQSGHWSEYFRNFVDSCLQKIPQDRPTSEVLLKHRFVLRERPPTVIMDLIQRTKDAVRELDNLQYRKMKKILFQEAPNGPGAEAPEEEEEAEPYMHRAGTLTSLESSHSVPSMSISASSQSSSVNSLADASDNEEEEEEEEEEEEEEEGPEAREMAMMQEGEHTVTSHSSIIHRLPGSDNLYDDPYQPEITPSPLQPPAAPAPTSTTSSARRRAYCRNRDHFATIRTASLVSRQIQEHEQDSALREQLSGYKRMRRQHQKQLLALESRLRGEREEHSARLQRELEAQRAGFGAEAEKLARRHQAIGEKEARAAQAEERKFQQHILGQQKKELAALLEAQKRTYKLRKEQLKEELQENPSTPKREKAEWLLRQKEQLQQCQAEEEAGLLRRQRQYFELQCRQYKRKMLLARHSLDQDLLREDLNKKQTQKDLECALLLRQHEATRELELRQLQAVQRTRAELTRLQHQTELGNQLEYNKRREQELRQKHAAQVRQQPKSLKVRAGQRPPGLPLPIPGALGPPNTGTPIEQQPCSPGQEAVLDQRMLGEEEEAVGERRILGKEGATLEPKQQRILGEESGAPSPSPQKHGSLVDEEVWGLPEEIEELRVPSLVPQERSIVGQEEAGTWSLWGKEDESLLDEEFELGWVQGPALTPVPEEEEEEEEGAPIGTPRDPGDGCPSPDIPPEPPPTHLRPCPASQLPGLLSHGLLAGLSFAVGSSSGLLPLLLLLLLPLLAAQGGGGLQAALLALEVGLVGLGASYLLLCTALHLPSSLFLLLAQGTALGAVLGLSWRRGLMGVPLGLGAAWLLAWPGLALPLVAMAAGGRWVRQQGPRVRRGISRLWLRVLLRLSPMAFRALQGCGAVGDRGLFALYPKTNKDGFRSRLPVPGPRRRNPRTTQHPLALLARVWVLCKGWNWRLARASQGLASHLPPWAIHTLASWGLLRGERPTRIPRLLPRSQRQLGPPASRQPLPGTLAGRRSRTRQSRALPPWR
As to conditions: at 1 µM.

Assay [7] deals with T3, Serine/threonine-protein kinase TAO2 (Homo sapiens). As to conditions: at 10 µM.
Assay [8] has as its target T4, Serine/threonine-protein kinase TAO3 (Homo sapiens) (UniProt Q9H2K8).
T4 sequence (whole entry): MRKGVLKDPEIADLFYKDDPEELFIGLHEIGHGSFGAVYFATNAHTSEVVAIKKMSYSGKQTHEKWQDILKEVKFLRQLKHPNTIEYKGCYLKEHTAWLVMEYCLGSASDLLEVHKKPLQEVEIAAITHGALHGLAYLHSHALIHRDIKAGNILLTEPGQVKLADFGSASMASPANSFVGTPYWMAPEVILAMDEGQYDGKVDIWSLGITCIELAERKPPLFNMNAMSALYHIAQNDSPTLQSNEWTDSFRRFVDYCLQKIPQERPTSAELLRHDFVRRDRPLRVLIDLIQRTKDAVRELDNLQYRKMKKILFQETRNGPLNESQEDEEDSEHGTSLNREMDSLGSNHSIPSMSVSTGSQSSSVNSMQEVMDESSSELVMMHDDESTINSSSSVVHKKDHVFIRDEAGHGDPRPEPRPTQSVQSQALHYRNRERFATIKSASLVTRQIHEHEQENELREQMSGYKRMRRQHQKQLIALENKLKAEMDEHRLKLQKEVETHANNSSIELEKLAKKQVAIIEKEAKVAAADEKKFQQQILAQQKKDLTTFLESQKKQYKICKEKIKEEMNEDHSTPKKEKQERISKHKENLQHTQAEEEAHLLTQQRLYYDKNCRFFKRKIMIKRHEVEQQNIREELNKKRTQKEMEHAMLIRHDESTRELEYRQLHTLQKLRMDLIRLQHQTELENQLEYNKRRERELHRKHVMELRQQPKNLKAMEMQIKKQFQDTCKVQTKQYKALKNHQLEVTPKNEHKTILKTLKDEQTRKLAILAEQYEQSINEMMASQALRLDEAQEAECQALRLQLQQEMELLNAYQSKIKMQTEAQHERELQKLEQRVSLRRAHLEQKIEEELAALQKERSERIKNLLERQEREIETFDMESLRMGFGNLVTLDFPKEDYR
The conditions noted are these: at 1 µM.

The target in assay [9] is T4, Serine/threonine-protein kinase TAO3 (Homo sapiens). As to conditions: at 10 µM.

Regarding `O=C(CCCc1ccc(-c2ccccc2F)cc1)Nc1ccc(O)cc1`, the residual activity was determined as 79% in assay [1]; 93% in [2]; 92% in assay [3]; 103% in assay [4]; 95% in assay [5]; 105% in assay [6]. Also, the results for the residual activity in [7], in [8] and in assay [9] were 102%, 100% and 94%, respectively.
